Measurements published in PubChem BioAssay.
Inconclusive results are not listed. Calls of active or inactive are those of the source.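 Rule for the calls, unless noted: active = growth inhibition above 25% in both replicates, a cutoff set 3 SD above the mean; inconclusive = above 25% in only one replicate; inactive = the rest.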

Tests used:
[1] = Her2 expression decrease, cell viability multiplex – SKBR3 breast tumor cells, AlphaScreen, ATP viability, primary screen (AID 461;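 active = Her2 level under about 52% in both replicate screens, with viability over 70% of control, limit read from the data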;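 for Her2 level: lower value means less Her2 protein in the cells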;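 for viability: percent of carrier control wells set as 100% viability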); conditions: SKBR3 Her2 protein level, 18-24 h, measured here: SKBR3 viability, ATP luminescence, at 10 µM
[2] = biological target: Receptor tyrosine-protein kinase erbB-2 (Homo sapiens) (UniProt P04626); experiment: as above; conditions: 18-24 h, at 10 µM, stronger effect = lower value
Sequence of Receptor tyrosine-protein kinase erbB-2 (Homo sapiens) (P04626 whole entry, looked up): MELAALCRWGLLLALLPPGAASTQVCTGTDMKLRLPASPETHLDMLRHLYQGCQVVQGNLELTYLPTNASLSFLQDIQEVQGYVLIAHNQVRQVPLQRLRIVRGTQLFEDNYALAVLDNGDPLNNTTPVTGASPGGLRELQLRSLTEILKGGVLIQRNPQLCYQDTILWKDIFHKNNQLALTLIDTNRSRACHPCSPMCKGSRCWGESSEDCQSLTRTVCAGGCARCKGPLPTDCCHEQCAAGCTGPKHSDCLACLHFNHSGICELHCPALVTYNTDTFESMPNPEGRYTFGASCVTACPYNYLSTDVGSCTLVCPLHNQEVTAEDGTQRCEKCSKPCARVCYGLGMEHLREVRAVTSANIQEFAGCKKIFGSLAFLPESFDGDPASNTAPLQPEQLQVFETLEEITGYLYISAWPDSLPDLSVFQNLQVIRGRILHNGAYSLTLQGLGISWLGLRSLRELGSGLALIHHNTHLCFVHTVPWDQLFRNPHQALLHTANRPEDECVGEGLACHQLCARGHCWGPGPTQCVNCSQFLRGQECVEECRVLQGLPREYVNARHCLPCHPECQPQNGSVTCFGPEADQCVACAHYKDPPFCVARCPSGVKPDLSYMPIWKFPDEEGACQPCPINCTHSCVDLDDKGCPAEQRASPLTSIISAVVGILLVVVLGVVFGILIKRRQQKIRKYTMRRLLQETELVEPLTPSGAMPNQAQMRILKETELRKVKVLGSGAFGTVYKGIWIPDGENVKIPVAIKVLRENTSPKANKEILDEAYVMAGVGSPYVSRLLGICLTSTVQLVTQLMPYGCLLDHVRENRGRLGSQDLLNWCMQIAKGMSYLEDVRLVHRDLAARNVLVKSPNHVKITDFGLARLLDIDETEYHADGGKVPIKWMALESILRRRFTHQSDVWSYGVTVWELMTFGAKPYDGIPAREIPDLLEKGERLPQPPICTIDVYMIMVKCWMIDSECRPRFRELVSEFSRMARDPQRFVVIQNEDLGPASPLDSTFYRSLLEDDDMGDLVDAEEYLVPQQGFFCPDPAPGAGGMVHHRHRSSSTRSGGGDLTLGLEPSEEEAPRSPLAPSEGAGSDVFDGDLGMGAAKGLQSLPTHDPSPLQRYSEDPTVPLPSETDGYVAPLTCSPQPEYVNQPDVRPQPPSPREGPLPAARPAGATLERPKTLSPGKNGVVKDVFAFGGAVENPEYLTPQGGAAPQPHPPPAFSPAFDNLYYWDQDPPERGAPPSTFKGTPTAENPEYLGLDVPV

[3] = reduced viability of SK-BR-3 breast cancer cells – cell-based, 24 h, human, pilot screen (AID 572;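 active = viability at or below 10% of carrier control in both of two separate runs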;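 note: compound exposure lasted between 18 and 24 h rather than exactly 24 h; 100% = carrier-treated control wells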); conditions: SK-BR-3 viability, CellTiter-Glo luminescence, at 10 µM, stronger effect = lower value
[4] = HUVEC growth inhibition – cell-based, human, primary screen (AID 575;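 active = viability at or below 30% in both replicate assays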;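 note: 100% = median of untreated cell wells with 0.1% DMSO on each plate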); conditions: HUVEC proliferation, CellTiter-Glo luminescence, 72 h; at 10 µM; stronger effect = lower value
[5] = H69AR cell proliferation blockers – human, duplicate replicates, primary screen (AID 580;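 active = viability at or under a set limit in both replicates, limit being median viability minus 3 SD, cut at about 48% in these data, passing the limit was not always enough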;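 note: 100% = mean luminescence of untreated wells and 0% = no signal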); conditions: H69AR lung tumor cells viability, ATP luminescence, 72 h; at 10 µM; stronger effect = lower value
[6] = MRP1 drug-resistance reversers in H69AR cells – cell-based, doxorubicin co-treatment, pilot screen (AID 601;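 active = viability loss from added drug above about 55%, and viability with drug at most 40%, in both replicates, limit read from the data, passing the limit was not always enough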); conditions: CellTiter-Glo, 72 h, at 10 µM; for differential viability (reversal): stronger effect = higher value
[7] = yeast transport mutant growth inhibition pilot in 384-well plates, post-Golgi transport modulator project (AID 636; in the data active = inhibition above about 31%); conditions: absorbance 615 nm, about 18 h, stronger effect = higher value
[8] = growth suppression of yeast trafficking mutant, preliminary HTS, modulators of trafficking downstream of Golgi apparatus project, 1536-format plate, OD 615 nm (AID 637; in the data active = inhibition above about 30%); conditions: yeast transport mutant growth, absorbance 615 nm, 18 h; stronger effect = higher value
[9] = S. cerevisiae growth inhibition in permissive medium (OD615), pilot counter-assay for S. cerevisiae lifespan shortening project, permissive growth control (AID 705); conditions: OD615, 24 h, at 10 µM, stronger effect = higher value
[10] = S. cerevisiae growth inhibition in restrictive medium, OD615, pilot screen, restrictive growth control, yeast lifespan reduction project (AID 706;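 active = growth inhibition above a set limit, 3 SD over mean compound inhibition, in both replicates, cut at about 43% in these data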;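 note: modified DeaD lifespan yeast strain shifted to restrictive glucose medium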); conditions: OD615, 48 h, at 10 µM, stronger effect = higher value
[11] = doxorubicin toxicity protection in MRP-1 cells – H69AR cells, CellTiter-Glo, duplicate, MRP-1 activator project, pilot screen (AID 807;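 active = viability increase at or above a cutoff of the median across tested compounds plus 3 SD, cut at about 8.5% in these data, passing the limit was not always enough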;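 note: compound pretreatment 18-22 h then 72 h combined with doxorubicin; 0% = doxorubicin alone and 100% = vehicle without doxorubicin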); conditions: H69AR viability with doxorubicin, CellTiter-Glo luminescence; at 10 µM; stronger effect = higher value
[12] = viability of HCT116 without oncogenic beta-catenin – human colon tumor cells, pilot screen (AID 823;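 active = cell viability at or below a set limit in both duplicate runs, the limit being the all-compound median minus 4 SD, cut at about 23% in these data, passing the limit was not always enough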;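 note: 0% = wells killed by 20 µM Hyamine and 100% = untreated DMSO cell wells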); conditions: HCT116 beta-catenin knockout viability, CellTiter-Glo, 60 h; at 10 µM; stronger effect = lower value
[13] = viability of PTEN-null HCT116 cells – cell-based, HCT116 clonal line, CellTiter-Glo, pilot screen (AID 824;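 active = viability at or below 27.92% in each of two runs, the all-compound median minus 4 SD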;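 note: 0% = 20 µM Hyamine control and 100% = vehicle cell control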); conditions: HCT116 PTEN-deleted viability, 60 h, at 10 µM, stronger effect = lower value
[14] = RAM pathway blockade in budding yeast – dse1pr::URA3 reporter, 5-FOA selection, pilot screen (AID 869;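 active = inhibition over a set limit, the all-compound mean plus 3 SD, in both replicate runs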;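 note: 0% = DMSO wells with no growth and 100% = 10 µM 1-NA-PP1 with full growth; RAM network block rescues cells from 5-FOA so hits raise OD615 growth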); conditions: S. cerevisiae dse1pr::URA3 5-FOA growth, OD615, 2 d; at 10 µM; stronger effect = higher value; strain carries analog-sensitive mutant Cbk1 kinase
[15] = RAM signaling pathway blockade in yeast – S. cerevisiae, Pdr1DBD-CYC8 efflux-inhibited sensitized strain, primary screen (AID 1298;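 active = RAM network inhibition above 8.4% in each of two replicates, 3 SD over the compound average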;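 note: 0% = DMSO untreated cells without growth and 100% = 10 µM 1-NA-PP1 full growth; higher means more yeast growth rescued from 5-FOA killing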); conditions: S. cerevisiae cbk1-as DSE1-URA3 strain, 5-FOA growth OD615, 2 d; at 50 µM; stronger effect = higher value
[16] = H69AR cells + 2 uM doxorubicin, measured here: viability with 2 uM doxorubicin, stronger effect = lower value
[17] = H69AR cells, compound alone cytotoxicity

Structure (SMILES): CC(C)CCNC(=O)Cn1c(NCCC(C)C)nc2c1c(=O)n(C)c(=O)n2C
- viability [1]: 121%
- Her2 level [2]: 118% (inactive)
- viability [3]: 121% (inactive)
- viability [4]: 102% (inactive)
- viability [5]: 93.7% (inactive)
- differential viability (reversal) ([6]; H69AR cells + 2 uM doxorubicin): -0.345% (inactive)
- viability [6, 16]: 94%
- viability [6, 17]: 93.7%
- inhibition [7]: 1.73% (inactive)
- inhibition [8]: -2.5% (inactive)
- growth inhibition [9]: -4.12% (inactive)
- growth inhibition [10]: -0.68% (inactive)
- viability increase [11]: -1.31% (inactive)
- viability [12]: 98.2% (inactive)
- viability [13]: 92.8% (inactive)
- inhibition [14]: 0.94% (inactive)
- RAM network inhibition [15]: -0.63% (inactive)

Structure (SMILES): CS(=O)(=O)NCCSCc1c(F)cccc1Cl
- viability [1]: 89.5%
- Her2 level [2]: 107% (inactive)
- viability [3]: 89.5% (inactive)
- viability [4]: 100% (inactive)
- viability [5]: 102% (inactive)
- differential viability (reversal) ([6]; H69AR cells + 2 uM doxorubicin): 12.5% (inactive)
- viability [6, 16]: 89.7%
- viability [6, 17]: 102%
- inhibition [7]: 0.4% (inactive)
- inhibition [8]: -8.06% (inactive)
- growth inhibition [9]: -2.46% (inactive)
- growth inhibition [10]: -2.41% (inactive)
- viability increase [11]: 0.04% (inactive)
- viability [12]: 96.2% (inactive)
- viability [13]: 91.9% (inactive)
- inhibition [14]: 1.1% (inactive)
- RAM network inhibition [15]: 1.27% (inactive)

Structure (SMILES): CC(=O)NC(CCS(C)(=O)=O)C(=O)Nc1cc(C)on1 (stereo not given)
- viability [1]: 119%
- Her2 level [2]: 106% (inactive)
- viability [3]: 119% (inactive)
- viability [4]: 105% (inactive)
- viability [5]: 99.1% (inactive)
- differential viability (reversal) ([6]; H69AR cells + 2 uM doxorubicin): 7% (inactive)
- viability [6, 16]: 92.1%
- viability [6, 17]: 99.1%
- inhibition [7]: -4.67% (inactive)
- inhibition [8]: 0% (inactive)
- growth inhibition [9]: -14.1% (inactive)
- growth inhibition [10]: -22.3% (inactive)
- viability increase [11]: 1% (inactive)
- viability [12]: 104% (inactive)
- viability [13]: 95.7% (inactive)
- inhibition [14]: 1.99% (inactive)
- RAM network inhibition [15]: 0.32% (inactive)

Structure (SMILES): Cc1cc(C)nc(NC2=NCC(=O)N2c2ccccc2Br)n1
- viability [1]: 93%
- Her2 level [2]: 93.5% (inactive)
- viability [3]: 93% (inactive)
- viability [4]: 101% (inactive)
- viability [5]: 89.8% (inactive)
- differential viability (reversal) ([6]; H69AR cells + 2 uM doxorubicin): -10.2% (inactive)
- viability [6, 16]: 100%
- viability [6, 17]: 89.8%
- inhibition [7]: -7.07% (inactive)
- inhibition [8]: -2.33% (inactive)
- growth inhibition [9]: -2.53% (inactive)
- growth inhibition [10]: 4.3% (inactive)
- viability increase [11]: -0.37% (inactive)
- viability [12]: 95.4% (inactive)
- viability [13]: 100% (inactive)
- inhibition [14]: 2.06% (inactive)
- RAM network inhibition [15]: 8.53% (inactive)

Structure (SMILES): COCCNC(=O)c1ccc(CS(=O)(=O)c2c(Cl)cccc2Cl)o1
- viability [1]: 84.5%
- Her2 level [2]: 116% (inactive)
- viability [3]: 84.5% (inactive)
- viability [4]: 84% (inactive)
- viability [5]: 98.9% (inactive)
- differential viability (reversal) ([6]; H69AR cells + 2 uM doxorubicin): 4.06% (inactive)
- viability [6, 16]: 94.8%
- viability [6, 17]: 98.9%
- inhibition [7]: -3.47% (inactive)
- inhibition [8]: -4.83% (inactive)
- growth inhibition [9]: -17.4% (inactive)
- growth inhibition [10]: -11.8% (inactive)
- viability increase [11]: -1.73% (inactive)
- viability [12]: 103% (inactive)
- viability [13]: 93% (inactive)
- inhibition [14]: 1.32% (inactive)
- RAM network inhibition [15]: 1.21% (inactive)
